Data reported in PubChem BioAssay AID1159580 (chemical genetic matrix, 2015).
In all, about 5,500 compounds went through this assay and about 2,000 (36%) were called active. Another 18% or so got no clear call; they are omitted. No stated cut-off is given here; in the data, active means normalized growth mostly below about 0.91 (no sharp cut-off); inconclusive means no clear call, values can overlap the other calls; inactive means mostly above about 0.92. The list shows a part of the results.

Test: chemical genetic growth profiling, strain panel (AID 1159580);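 further: tested at 20 µM; growth read once vehicle control cultures reached saturation at 30 °C; 1 = growth at the plate median or of vehicle wells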
Details: growth OD
[1] = S. cerevisiae deletion strains, locus YHR030C, strain SLT2, stronger effect = lower value
[2] = S. cerevisiae deletion strains, locus YJL095W, strain BCK1, stronger effect = lower value

Measured: normalized growth

CCCCOC(=O)c1ccccc1C(=O)OCc1ccccc1
inactive: S. cerevisiae deletion strains, locus YAL013W, strain DEP1, stronger effect = lower value 0.988 | S. cerevisiae deletion strains, locus YBR021W, strain FUR4, stronger effect = lower value 0.965 | S. cerevisiae deletion strains, locus YBR229C, strain ROT2, stronger effect = lower value 0.987 | S. cerevisiae deletion strains, locus YCL029C, strain bik1, stronger effect = lower value 0.957 | S. cerevisiae deletion strains, locus YDL035C, strain GPR1, stronger effect = lower value 0.956 | S. cerevisiae deletion strains, locus YDL074C, strain BRE1, stronger effect = lower value 0.971 | S. cerevisiae deletion strains, locus YDL101C, strain DUN1, stronger effect = lower value 0.99 | S. cerevisiae deletion strains, locus YDL134C, strain PPH21, stronger effect = lower value 0.986 | S. cerevisiae deletion strains, locus YDL185W, strain tfp1, stronger effect = lower value 0.961 | S. cerevisiae deletion strains, locus YDL192W, strain arf1, stronger effect = lower value 0.972 | S. cerevisiae deletion strains, locus YDR101C, strain arx1, stronger effect = lower value 0.971 | S. cerevisiae deletion strains, locus YDR150W, strain NUM1, stronger effect = lower value 0.947 | S. cerevisiae deletion strains, locus YDR162C, strain NBP2, stronger effect = lower value 0.975 | S. cerevisiae deletion strains, locus YDR318W, strain mcm21, stronger effect = lower value 0.967 | S. cerevisiae deletion strains, locus YDR388W, stronger effect = lower value 0.95 | S. cerevisiae deletion strains, locus YDR502C, strain sam2, stronger effect = lower value 0.966 | S. cerevisiae deletion strains, locus YEL061C, strain CIN8, stronger effect = lower value 0.989 | S. cerevisiae deletion strains, locus YER110C, stronger effect = lower value 0.968 | S. cerevisiae deletion strains, locus YER155C, strain BEM2, stronger effect = lower value 0.968 | S. cerevisiae deletion strains, locus YER167W, strain BCK2, stronger effect = lower value 0.983 | S. cerevisiae deletion strains, locus YGL078C, strain dbp3, stronger effect = lower value 0.968 | S. cerevisiae deletion strains, locus YGL086W, strain mad1, stronger effect = lower value 0.975 | S. cerevisiae deletion strains, locus YGL248W, strain PDE1, stronger effect = lower value 0.993 | S. cerevisiae deletion strains, locus YGR078C, strain PAC10, stronger effect = lower value 0.97 | S. cerevisiae deletion strains, locus YGR135W, strain pre9, stronger effect = lower value 0.972 | S. cerevisiae deletion strains, locus YGR229C, strain SMI1, stronger effect = lower value 0.895 | S. cerevisiae deletion strains, locus YGR252W, strain gcn5, stronger effect = lower value 0.994 | [1] 0.981 | S. cerevisiae deletion strains, locus YHR079C, strain IRE1 (second series), stronger effect = lower value 0.966 | S. cerevisiae deletion strains, locus YHR094C, strain hxt1, stronger effect = lower value 0.965 | S. cerevisiae deletion strains, locus YHR129C, strain ARP1, stronger effect = lower value 0.983 | S. cerevisiae deletion strains, locus YHR200W, strain rpn10, stronger effect = lower value 0.978 | S. cerevisiae deletion strains, locus YIL066C, strain RNR3, stronger effect = lower value 0.929 | S. cerevisiae deletion strains, locus YIL073C, strain SPO22, stronger effect = lower value 0.821 | S. cerevisiae deletion strains, locus YIL125W, strain kgd1, stronger effect = lower value 0.978 | S. cerevisiae deletion strains, locus YIR030C, strain dcg1, stronger effect = lower value 0.965 | [2] 0.994 | S. cerevisiae deletion strains, locus YJL134W, strain LCB3, stronger effect = lower value 0.968 | S. cerevisiae deletion strains, locus YJL168C, strain set2, stronger effect = lower value 0.974 | S. cerevisiae deletion strains, locus YJL187C, strain SWE1 (second series), stronger effect = lower value 0.971 | S. cerevisiae deletion strains, locus YJR043C, strain POL32, stronger effect = lower value 0.989 | S. cerevisiae deletion strains, locus YJR075W, strain HOC1, stronger effect = lower value 0.98 | S. cerevisiae deletion strains, locus YKL009W, strain mrt4, stronger effect = lower value 0.94 | S. cerevisiae deletion strains, locus YKL068W, stronger effect = lower value 0.964 | S. cerevisiae deletion strains, locus YKL085W, strain MDH1 (second series), stronger effect = lower value 0.973 | S. cerevisiae deletion strains, locus YKL085W, strain MDH1, stronger effect = lower value 0.973 | S. cerevisiae deletion strains, locus YKL190W, strain CNB1, stronger effect = lower value 0.979 | S. cerevisiae deletion strains, locus YKR001C, strain vps1, stronger effect = lower value 0.959 | S. cerevisiae deletion strains, locus YLR039C, strain RIC1, stronger effect = lower value 0.934 | S. cerevisiae deletion strains, locus YLR058C, strain SHM2, stronger effect = lower value 0.974 | S. cerevisiae deletion strains, locus YLR102C, strain apc9, stronger effect = lower value 0.971 | S. cerevisiae deletion strains, locus YLR262C, strain YPT6, stronger effect = lower value 0.858 | S. cerevisiae deletion strains, locus YLR268W, strain sec22, stronger effect = lower value 0.968 | S. cerevisiae deletion strains, locus YLR330W, strain CHS5, stronger effect = lower value 0.987 | S. cerevisiae deletion strains, locus YLR342W, strain FKS1 (second series), stronger effect = lower value 0.952 | S. cerevisiae deletion strains, locus YLR371W, strain rom2, stronger effect = lower value 0.97 | S. cerevisiae deletion strains, locus YLR418C, strain cdc73, stronger effect = lower value 0.976 | S. cerevisiae deletion strains, locus YML016C, strain PPZ1, stronger effect = lower value 0.996 | S. cerevisiae deletion strains, locus YML032C, strain rad52, stronger effect = lower value 0.964 | S. cerevisiae deletion strains, locus YML124C, strain tub3, stronger effect = lower value 0.956 | S. cerevisiae deletion strains, locus YMR078C, strain ctf18, stronger effect = lower value 0.957 | S. cerevisiae deletion strains, locus YMR223W, strain ubp8, stronger effect = lower value 0.957 | S. cerevisiae deletion strains, locus YMR263W, strain SAP30, stronger effect = lower value 0.973 | S. cerevisiae deletion strains, locus YMR307W, strain GAS1, stronger effect = lower value 0.718 | S. cerevisiae deletion strains, locus YNL067W, strain RPL9B, stronger effect = lower value 0.979 | S. cerevisiae deletion strains, locus YNL128W, strain TEP1, stronger effect = lower value 0.985 | S. cerevisiae deletion strains, locus YNL153C, strain GIM3, stronger effect = lower value 0.981 | S. cerevisiae deletion strains, locus YNL233W, strain BNI4, stronger effect = lower value 0.998 | S. cerevisiae deletion strains, locus YNL250W, strain rad50, stronger effect = lower value 0.968 | S. cerevisiae deletion strains, locus YNL271C, strain bni1, stronger effect = lower value 0.973 | S. cerevisiae deletion strains, locus YNL298W, strain CLA4, stronger effect = lower value 0.949 | S. cerevisiae deletion strains, locus YNL307C, strain MCK1, stronger effect = lower value 0.915 | S. cerevisiae deletion strains, locus YNL322C, strain KRE1, stronger effect = lower value 0.981 | S. cerevisiae deletion strains, locus YNR052C, strain pop2, stronger effect = lower value 0.964 | S. cerevisiae deletion strains, locus YOL006C, strain TOP1, stronger effect = lower value 0.838 | S. cerevisiae deletion strains, locus YOL012C, strain htz1 0.742 | S. cerevisiae deletion strains, locus YOL147C, strain pex11, stronger effect = lower value 0.964 | S. cerevisiae deletion strains, locus YOR061W, strain CKA2, stronger effect = lower value 0.984 | S. cerevisiae deletion strains, locus YOR069W, strain VPS5, stronger effect = lower value 0.982 | S. cerevisiae deletion strains, locus YOR136W, strain idh2, stronger effect = lower value 0.972 | S. cerevisiae deletion strains, locus YOR144C, strain elg1, stronger effect = lower value 0.962 | S. cerevisiae deletion strains, locus YOR184W, strain ser1, stronger effect = lower value 0.931 | S. cerevisiae deletion strains, locus YOR316C, strain cot1, stronger effect = lower value 0.972 | S. cerevisiae deletion strains, locus YPL055C, strain LGE1, stronger effect = lower value 0.957 | S. cerevisiae deletion strains, locus YPL241C, strain CIN2, stronger effect = lower value 0.979 | S. cerevisiae deletion strains, locus YPR119W, strain clb2, stronger effect = lower value 0.955 | S. cerevisiae deletion strains, locus YPR141C, strain kar3, stronger effect = lower value 0.959 | S. cerevisiae deletion strains, locus YPR163C, strain tif3, stronger effect = lower value 0.963 | S. cerevisiae deletion strains, locus YPR167C, strain met16, stronger effect = lower value 0.98 | S. cerevisiae deletion strains, strain wtn01, stronger effect = lower value 0.96 | S. cerevisiae strains, strain wild type, stronger effect = lower value 0.981

CCCC[C@@H](CC)COC(=O)c1ccccc1O
inactive: [1] 0.979 | S. cerevisiae deletion strains, locus YHR079C, strain IRE1, stronger effect = lower value 0.99 | [2] 1.02 | S. cerevisiae deletion strains, locus YJR066W, strain TOR1, stronger effect = lower value 0.938 | S. cerevisiae deletion strains, locus YLR113W, strain HOG1, stronger effect = lower value 0.974 | S. cerevisiae deletion strains, locus YNL183C, strain NPR1, stronger effect = lower value 0.958 | S. cerevisiae deletion strains, locus YOR231W, strain MKK1, stronger effect = lower value 0.984 | S. cerevisiae deletion strains, locus YPL256C, strain CLN2, stronger effect = lower value 0.994
